In PubChem BioAssay AID1159606 (Sanford-Burnham Center for Chemical Genomics, 2016):
Hit rate of the full screen: of about 360,000 compounds, about 7,300 (2%) were called active. Rule as the data show it: active = inhibition above about 50%; inactive = the rest. The list comes from a sample in which actives are over-represented; it also holds similar structures and randomly drawn compounds.

Experiment: inhibitors of TWEAK-Fn14 signaling, primary screen, luciferase reporter cells, uHTS (AID 1159606)
Conditions: TWEAK-stimulated Fn14 reporter cells, luciferase luminescence, 8 h; at 10 µM; stronger effect = higher value

| Compound | inhibition |
| --- | --- |
| O=C(CSc1nnc(-c2cnccn2)n1Cc1ccco1)c1ccc(Cl)c(Cl)c1 | -5.31% (inactive) |
| CCC(Sc1nncn1C)C(=O)Nc1nnc(-c2ccc(Cl)cc2)s1 (stereo not given) | 2.15% (inactive) |
| CC(C)(O)C1=C[N+](=O)CC=C1 | 13.1% (inactive) |
| COC(=O)c1c(-c2ccc(C)cc2)csc1N | -2.01% (inactive) |
| Cc1ccc(C(=O)CN2C(=O)NC3(CCc4ccccc43)C2=O)c(C)c1 (stereo not given) | -25.2% (inactive) |
| Cc1nc2ccccc2c(=O)n1NC(=O)c1ccc(Cl)c([N+](=O)[O-])c1 | 32.6% (inactive) |
| COc1cc(C)c(CN2CCN(C(=O)CCC(=O)c3ccc(C)s3)CC2)cc1OC | 11.6% (inactive) |
| COC(=O)c1ccc2nc(C3CCCCC3)c(Cc3cccc(F)c3)n2c1 | -20.2% (inactive) |
| O=C(C1CCN(S(=O)(=O)c2ccc(Br)s2)CC1)N1CCN(c2ccccc2)CC1 | 35.1% (inactive) |
| CCOC(=O)C1=C(NC(=S)NC(=O)c2ccccc2)c2ccccc2CC1(C)C | 4.16% (inactive) |
| Cc1cccc2nc(CSc3nc4[nH]ncc4c(=O)n3-c3cccc(Cl)c3)cc(=O)n12 | 68.9% (active) |
| O=C(COC(=O)c1ccccn1)NNC(=O)c1ccc([N+](=O)[O-])cc1 | -4.89% (inactive) |
| CC(=O)c1c(C)[nH]c(C(=O)COC(=O)c2cccc(S(=O)(=O)N(C)c3ccccc3)c2)c1C | 101% (active) |
| CCCCn1nnnc1C(c1cc2ccccc2o1)N(C)Cc1ccc(Cl)c(Cl)c1 (stereo not given) | -0.38% (inactive) |
| Cc1ccc(-c2csc(NC3OC(=O)c4ccccc43)n2)cc1 (stereo not given) | 85.8% (active) |
| CC1CCCC(C)N1/N=C/c1ccccc1OC(F)F (stereo not given) | -5.12% (inactive) |
| CC(OC(=O)Cc1ccc(F)cc1)C(=O)N1CCc2ccccc21 (stereo not given) | -3.73% (inactive) |
| O=C(c1ccco1)N1CCN(C(=O)C2CCCN(S(=O)(=O)c3cccc4nsnc34)C2)CC1 (stereo not given) | 62.4% (active) |
| Cc1ccc(-c2cc(N)on2)cc1 | -5.28% (inactive) |
| COc1ccc(C2=Nc3cc(C)ccc3OC2)cc1 | 27.9% (inactive) |

| Compound | inhibition |
| --- | --- |
| Cc1ccc(Cc2c(-c3ccco3)nc3ccc(Cl)cn23)cc1 | 48.4% (inactive) |
| C[C@H](CO)N1C[C@H](C)[C@H](CN(C)C(=O)c2ccncc2)OCc2ccccc2-c2c(n(C)c3ccccc23)C1=O | 2.05% (inactive) |
| CCOc1ccc(NC(=O)C2CCCN(C(=O)Nc3ccccc3)C2)cc1 (stereo not given) | -2.21% (inactive) |
| Cc1ccc(Cn2nnc3c(=O)[nH]c(C4CCN(S(=O)(=O)/C=C/c5ccccc5)CC4)nc32)cc1 | 50.3% (active) |
| O=[N+]([O-])c1ccc(Oc2ccc(F)cc2Br)c2ccncc12 | 69.9% (active) |
| OCC1(Cc2ccccc2C(F)(F)F)CCN(Cc2ccncc2)CC1 | 14.4% (inactive) |
| CC(=O)c1cnn(-c2cc(Oc3ccc(F)cc3)ncn2)c1C | 8.07% (inactive) |
| CC(NC(=O)Nc1ccccc1)C(c1cccs1)N1CCN(c2ccccc2)CC1 (stereo not given) | 1.76% (inactive) |
| Cc1cc(C)cc(N(CCC#N)C(=O)CN2C(=O)NC3(CCCC3)C2=O)c1 | -2.17% (inactive) |
| CCCC(=O)Nc1ccc(C(=O)NCCCn2ccnc2)cc1 | -38.4% (inactive) |
| Cn1c(=O)c2c(nc(SCCNS(=O)(=O)c3ccccc3)n2C)n(C)c1=O | 3.41% (inactive) |
| Cc1ccc(NC(=O)c2cccc(S(=O)(=O)N3CCCc4ccccc43)c2)nc1 | 58.7% (active) |
| O=C(NNC(=O)c1ccc(-n2cncn2)c([N+](=O)[O-])c1)c1ccccc1 | 2.77% (inactive) |
| Cc1ccc(Cc2c(-c3ccc(C)cc3)nc3c4ccccc4ccn23)cc1 | 57.1% (active) |
| Cc1ccn2c(-c3csc(Nc4ccc(C(=O)O)cc4)n3)c(C)nc2c1 | 21.8% (inactive) |
| Cc1ccc(-c2nc(-c3cccnc3)sc2CC(=O)Nc2ccc(C)c(Cl)c2)cc1 | -0.71% (inactive) |
| CC(C)(C)C(=O)c1c(N)[nH]c(C(=O)c2ccccc2)c1-c1ccc(F)cc1 | -3.63% (inactive) |
| Cc1ccc(N/C=C/C(=O)c2ccccc2)cc1C | 66.8% (active) |
| Cc1noc(C)c1COC(=O)Cn1c(C)nc2ccccc21 | -13% (inactive) |
| Clc1ccc(-n2nnnc2-c2cnc(-c3ccccn3)nc2-c2cccs2)cc1 | 10% (inactive) |

| Compound | inhibition |
| --- | --- |
| CCCCC(=O)Nc1c2c(nn1-c1ccc([N+](=O)[O-])cc1)CS(=O)(=O)C2 | -8.65% (inactive) |
| Cc1ccc(C(=O)CSc2ccccc2C(=O)O)cc1 | 53.3% (active) |
| Nc1[nH]c(C(=O)c2ccccc2)c(-c2ccncc2)c1C(=O)NCc1cccc2ccccc12 | 36% (inactive) |
| COc1cnc(SCc2ccc(Cl)c(Cl)c2)nc1Cl | -23.9% (inactive) |
| N#Cc1ccc(-c2ccc3nccn3c2)cc1 | -15.9% (inactive) |
| O=C1C2C3C=CC(C3)C2C(=O)N1c1ccc(-c2nc3ccccc3c(=O)o2)cc1 (stereo not given) | -0.15% (inactive) |
| O=C1CSC(=S)N1c1ccc(Cl)c(Cl)c1 | 49.6% (inactive) |
| CCCOc1ccc(F)cc1-c1cc(C(=O)Nc2ccc(F)c(Cl)c2)[nH]n1 | 76.2% (active) |
| Cc1ccc(Sc2ccc(NC(=O)c3ccc(F)cc3)cc2C#N)cc1 | -7.53% (inactive) |
| CCc1ccccc1OCC(=O)Nc1ccc2c(c1)OCCO2 | -1.57% (inactive) |
| COc1ccc(C(=O)NC(C)CCc2ccccc2)c(OC)c1 (stereo not given) | -8.93% (inactive) |
| O=C(c1ccc(C(F)(F)F)cc1)N1CCC(=O)N([C@H](COCc2ccccc2)Cc2ccccc2)CC1 | 13.8% (inactive) |
| CCOC(=O)c1c(N=CN(C)C)c(C#N)c2n1CCCC2 | -13.8% (inactive) |
| Oc1c(CN2CCN(c3ccc(F)cc3)CC2)cc(Cl)c2cccnc12 | 104% (active) |
| Cc1ccc(NC(=O)CSc2nn3c(=O)c(C)nnc3s2)cc1Cl | 8.21% (inactive) |
| COc1ccccc1CN1CCNC(=O)C1CC(=O)N(C)CC1CCOCC1 (stereo not given) | 1.59% (inactive) |
| CS(=O)(=O)N(Cc1ccccc1)c1ccc(C(=O)NN=C2CCCCCC2)cc1 | -6.55% (inactive) |
| O=C(c1ccc(Oc2ccc(Cl)cc2)c([N+](=O)[O-])c1)N1CCCC1 | -4.37% (inactive) |
| Brc1ccc2ncnc(NCc3cccnc3)c2c1 | 62.2% (active) |
| CCS(=O)(=O)N1Cc2ccccc2CC1C(=O)Nc1nc2ccc(F)cc2s1 (stereo not given) | 21.8% (inactive) |
